Holding throughout (assay): DAPPL (digital affinity profiling via proximity ligation, sequencing); 10 mM Tris-HCl pH 7.5, 50 mM NaCl, 1 mM DTT, 4% glycerol, room temperature, 30 min; GST-TFs on glutathione beads, 16-mer random dsDNA library, 0.1% formaldehyde crosslink after washing; high values mean tight binding
Holding throughout (settings): protein: recombinant; tags: N-terminal GST; dsDNA, one strand shown

In test [1] the target is T1, FLI1 (Homo sapiens, UniProt Q01543 1-452).
T1 sequence: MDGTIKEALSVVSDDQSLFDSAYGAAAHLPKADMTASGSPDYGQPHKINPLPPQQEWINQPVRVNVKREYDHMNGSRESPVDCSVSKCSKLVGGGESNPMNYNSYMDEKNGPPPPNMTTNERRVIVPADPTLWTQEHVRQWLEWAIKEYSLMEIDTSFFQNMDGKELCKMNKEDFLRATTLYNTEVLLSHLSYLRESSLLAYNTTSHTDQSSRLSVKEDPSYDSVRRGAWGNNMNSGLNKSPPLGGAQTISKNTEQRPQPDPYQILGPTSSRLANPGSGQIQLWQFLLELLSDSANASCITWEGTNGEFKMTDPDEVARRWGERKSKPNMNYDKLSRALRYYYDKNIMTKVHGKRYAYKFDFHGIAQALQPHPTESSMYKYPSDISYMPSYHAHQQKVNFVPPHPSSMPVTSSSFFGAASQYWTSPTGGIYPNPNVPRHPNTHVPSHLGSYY
The method in brief:
(§1)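 A tag-only sample was pooled with DNA-barcoded human transcription factors that had been expressed in yeast as GST fusions and captured on glutathione beads. The pools were incubated for 30 min at room temperature with 200 nmole of a random double-stranded 16-mer DNA library in Tris/NaCl/DTT/glycerol buffer, then washed, crosslinked with 0.1% formaldehyde, proximity-ligated (BsaI/T4 ligase, 1 h, 37 °C), PCR-amplified and sequenced on an Illumina NextSeq500. Binding signal is each hexamer's read frequency for a factor divided by its frequency for the tag-only sample.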

The target in test [2] is T2, ELK1 (Homo sapiens, UniProt P19419 1-428).
T2 sequence: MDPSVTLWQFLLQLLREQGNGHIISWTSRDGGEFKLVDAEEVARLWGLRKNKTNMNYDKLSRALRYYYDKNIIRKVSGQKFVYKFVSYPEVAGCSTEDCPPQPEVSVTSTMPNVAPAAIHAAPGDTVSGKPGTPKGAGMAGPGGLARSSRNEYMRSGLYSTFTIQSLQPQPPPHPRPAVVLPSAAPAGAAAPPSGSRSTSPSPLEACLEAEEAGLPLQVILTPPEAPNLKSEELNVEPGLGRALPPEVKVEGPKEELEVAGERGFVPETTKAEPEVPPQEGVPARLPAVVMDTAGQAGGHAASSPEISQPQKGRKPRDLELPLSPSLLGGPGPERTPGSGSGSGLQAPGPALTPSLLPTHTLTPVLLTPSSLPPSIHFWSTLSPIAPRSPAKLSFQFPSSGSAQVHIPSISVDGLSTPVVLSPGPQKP
An outline of the steps: as §1

Test [3] has as its target ELF1 (Homo sapiens, UniProt P32519 1-619). The method in brief:
as §1

The target in test [4] is T3, EHF (Homo sapiens, UniProt Q9NZC4 1-300).
T3 sequence: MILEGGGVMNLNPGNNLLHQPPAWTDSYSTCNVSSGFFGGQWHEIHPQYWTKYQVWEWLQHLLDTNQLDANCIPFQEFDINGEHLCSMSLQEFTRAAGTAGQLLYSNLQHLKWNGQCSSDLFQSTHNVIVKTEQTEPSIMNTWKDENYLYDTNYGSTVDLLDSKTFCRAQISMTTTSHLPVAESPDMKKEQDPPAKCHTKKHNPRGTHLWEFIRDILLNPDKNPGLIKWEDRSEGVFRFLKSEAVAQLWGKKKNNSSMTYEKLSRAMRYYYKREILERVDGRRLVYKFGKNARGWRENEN
The method in brief:
as §1

Test [5] has as its target SPI1 (Homo sapiens, UniProt P17947 1-270). An outline of the steps:
as §1

In test [6] the target is SPIB (Homo sapiens, UniProt Q01892 1-262). An outline of the steps:
as §1

Test [7] has as its target ETV5 (Homo sapiens, UniProt P41161 1-510). The method in brief:
as §1

For test [8], the target named is T4, SPIC (Homo sapiens, UniProt Q8N5J4 1-248).
T4 sequence: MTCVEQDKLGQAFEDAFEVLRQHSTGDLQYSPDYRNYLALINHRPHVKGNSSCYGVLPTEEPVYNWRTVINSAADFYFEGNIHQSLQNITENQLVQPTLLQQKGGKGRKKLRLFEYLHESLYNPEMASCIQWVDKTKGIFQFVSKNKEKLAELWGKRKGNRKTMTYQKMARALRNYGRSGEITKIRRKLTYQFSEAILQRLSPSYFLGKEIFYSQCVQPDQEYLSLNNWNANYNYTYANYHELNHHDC
The method in brief:
as §1

Test [9] addresses ETV1 (Homo sapiens, UniProt P50549 1-477). The method in brief:
as §1

The target in test [10] is T5, SPDEF (Homo sapiens, UniProt O95238 1-335).
T5 sequence: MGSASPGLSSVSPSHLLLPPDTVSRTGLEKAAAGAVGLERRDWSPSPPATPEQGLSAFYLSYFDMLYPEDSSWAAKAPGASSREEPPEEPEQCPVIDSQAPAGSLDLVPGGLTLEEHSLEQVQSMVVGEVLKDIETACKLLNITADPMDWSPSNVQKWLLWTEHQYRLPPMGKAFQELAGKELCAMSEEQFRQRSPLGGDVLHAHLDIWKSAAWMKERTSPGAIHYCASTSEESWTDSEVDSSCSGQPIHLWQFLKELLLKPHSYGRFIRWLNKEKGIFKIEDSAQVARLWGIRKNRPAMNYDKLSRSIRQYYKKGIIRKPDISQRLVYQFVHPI
The method in brief: as §1

In test [11] the target is T6, ELF5 (Homo sapiens, UniProt Q9UKW6-2 1-255).
T6 sequence: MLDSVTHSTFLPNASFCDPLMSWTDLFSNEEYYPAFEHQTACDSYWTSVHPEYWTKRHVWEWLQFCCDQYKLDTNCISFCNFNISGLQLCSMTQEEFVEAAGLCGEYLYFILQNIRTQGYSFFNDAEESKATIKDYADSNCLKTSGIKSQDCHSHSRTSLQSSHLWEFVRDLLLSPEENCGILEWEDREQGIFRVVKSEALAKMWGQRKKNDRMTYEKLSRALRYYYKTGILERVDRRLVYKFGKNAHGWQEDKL
The method in brief:
as §1

The target in test [12] is ETV6 (Homo sapiens, UniProt P41212 1-452). The method in brief:
as §1

Sequence of ELF1 (P32519 whole entry): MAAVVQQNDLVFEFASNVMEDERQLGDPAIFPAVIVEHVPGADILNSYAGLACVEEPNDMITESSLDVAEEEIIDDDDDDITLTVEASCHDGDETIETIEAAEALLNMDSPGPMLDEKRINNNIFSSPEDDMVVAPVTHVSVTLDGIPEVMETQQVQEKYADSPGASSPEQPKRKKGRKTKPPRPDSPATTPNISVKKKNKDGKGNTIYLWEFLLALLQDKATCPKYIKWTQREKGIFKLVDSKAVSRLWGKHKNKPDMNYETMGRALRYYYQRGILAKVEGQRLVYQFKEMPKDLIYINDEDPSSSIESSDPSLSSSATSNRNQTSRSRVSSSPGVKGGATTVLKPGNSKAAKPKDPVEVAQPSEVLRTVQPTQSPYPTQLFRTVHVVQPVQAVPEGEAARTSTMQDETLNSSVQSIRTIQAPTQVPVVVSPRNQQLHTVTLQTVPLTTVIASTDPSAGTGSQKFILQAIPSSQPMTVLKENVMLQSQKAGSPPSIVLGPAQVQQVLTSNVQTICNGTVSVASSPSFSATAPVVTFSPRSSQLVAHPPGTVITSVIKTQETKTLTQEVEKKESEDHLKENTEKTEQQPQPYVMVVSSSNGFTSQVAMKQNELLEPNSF
Sequence of ETV6 (P41212 whole entry): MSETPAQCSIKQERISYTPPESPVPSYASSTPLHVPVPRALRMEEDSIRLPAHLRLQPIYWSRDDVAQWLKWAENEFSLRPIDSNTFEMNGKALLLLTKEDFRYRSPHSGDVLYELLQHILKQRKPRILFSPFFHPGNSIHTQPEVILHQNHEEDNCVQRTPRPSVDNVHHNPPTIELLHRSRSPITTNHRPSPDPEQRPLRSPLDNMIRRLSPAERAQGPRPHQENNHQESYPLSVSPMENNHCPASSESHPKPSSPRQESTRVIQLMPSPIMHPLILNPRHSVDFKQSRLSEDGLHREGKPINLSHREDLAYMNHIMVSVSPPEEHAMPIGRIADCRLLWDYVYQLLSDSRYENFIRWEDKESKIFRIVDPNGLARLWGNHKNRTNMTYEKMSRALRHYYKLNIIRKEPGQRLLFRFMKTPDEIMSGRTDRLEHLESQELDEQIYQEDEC
Sequence of ETV1 (P50549 whole entry): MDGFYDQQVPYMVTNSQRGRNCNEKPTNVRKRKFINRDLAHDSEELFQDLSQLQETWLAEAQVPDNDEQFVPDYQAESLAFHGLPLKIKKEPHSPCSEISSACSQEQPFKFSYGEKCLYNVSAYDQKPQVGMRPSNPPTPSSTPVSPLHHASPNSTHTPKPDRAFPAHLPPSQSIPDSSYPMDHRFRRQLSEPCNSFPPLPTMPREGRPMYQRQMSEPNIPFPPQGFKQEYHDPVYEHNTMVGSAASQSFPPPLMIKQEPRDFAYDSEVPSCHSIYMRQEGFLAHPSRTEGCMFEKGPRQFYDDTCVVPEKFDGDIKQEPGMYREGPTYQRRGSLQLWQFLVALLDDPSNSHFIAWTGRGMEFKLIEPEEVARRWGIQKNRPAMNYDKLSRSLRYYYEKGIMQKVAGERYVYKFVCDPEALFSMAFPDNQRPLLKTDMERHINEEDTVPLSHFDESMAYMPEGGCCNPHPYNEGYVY
Sequence of ETV5 (P41161 whole entry): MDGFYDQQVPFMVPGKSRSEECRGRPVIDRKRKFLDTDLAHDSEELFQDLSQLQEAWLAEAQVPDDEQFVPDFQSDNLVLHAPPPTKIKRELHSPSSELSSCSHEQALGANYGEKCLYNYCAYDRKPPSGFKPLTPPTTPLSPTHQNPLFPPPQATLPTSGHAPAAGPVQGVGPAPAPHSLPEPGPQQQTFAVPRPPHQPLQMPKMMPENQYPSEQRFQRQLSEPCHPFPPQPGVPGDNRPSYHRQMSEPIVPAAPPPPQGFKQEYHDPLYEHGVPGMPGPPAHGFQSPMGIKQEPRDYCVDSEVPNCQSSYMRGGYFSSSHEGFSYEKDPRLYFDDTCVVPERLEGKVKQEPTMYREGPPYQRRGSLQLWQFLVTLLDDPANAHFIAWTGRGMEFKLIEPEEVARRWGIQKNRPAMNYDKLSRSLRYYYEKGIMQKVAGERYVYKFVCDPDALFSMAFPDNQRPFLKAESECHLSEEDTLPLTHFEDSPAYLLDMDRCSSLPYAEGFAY
Sequence of SPIB (Q01892 whole entry): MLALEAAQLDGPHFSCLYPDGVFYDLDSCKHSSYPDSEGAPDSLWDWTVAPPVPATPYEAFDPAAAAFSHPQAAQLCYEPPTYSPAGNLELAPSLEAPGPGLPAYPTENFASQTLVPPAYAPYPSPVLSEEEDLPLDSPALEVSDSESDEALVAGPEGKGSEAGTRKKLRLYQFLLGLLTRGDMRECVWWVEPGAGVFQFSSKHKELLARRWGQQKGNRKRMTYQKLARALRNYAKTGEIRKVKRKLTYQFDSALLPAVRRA

For the sequence ACGGTT, the binding signal in test [1] was 1.07 fold enrichment (6-mer frequency, TF over GST control); in test [2] it was 1.02 fold enrichment (6-mer frequency, TF over GST control); in test [3] it was 1.03 fold enrichment (6-mer frequency, TF over GST control); in test [4], 1.04 fold enrichment (6-mer frequency, TF over GST control); in test [5], 1.02 fold enrichment (6-mer frequency, TF over GST control); in test [6], 1.02 fold enrichment (6-mer frequency, TF over GST control). The binding signal was 1 fold enrichment (6-mer frequency, TF over GST control) in test [7]; 1.04 fold enrichment (6-mer frequency, TF over GST control) in [8]; 1.08 fold enrichment (6-mer frequency, TF over GST control) in [9]; 1.04 fold enrichment (6-mer frequency, TF over GST control) in test [10]; 1.05 fold enrichment (6-mer frequency, TF over GST control) in test [11]; 1.01 fold enrichment (6-mer frequency, TF over GST control) in [12].

(Values after article PMC7862700, “An all-to-all approach to the identification of sequence-specific readers for epigenetic DNA modifications on cytosine”.)
